High-throughput results as filed in PubChem.
A selection: hits, their analogues and other compounds. The true share with any hit is near 6.9%.
SW480 rereplic = A quantitative high throughput screen for small molecules that induce DNA re-replication in SW480 colon adenocarcinoma cells; Potency, µM (highest dose often 46.1 µM), for the others: at the highest dose re-replication activation, most hits filed as activators; SW480 DNA re-replication, Hoechst DNA content imaging, 48 h; 340,000 tested, 1.8% active; note: potency is the fitted concentration of half-maximal effect; % of control where 0% means no effect; nearly all actives have a fitted effect of over 55% in size
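250 cells/well; 23 nL cpd via pin tool; 48 hr, 37 C, 5% CO2; Hoechst 40 min; imager read of total nuclear intensity, ex 405/em 500-530 nm.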
KB-V1 cytotox = qHTS assay for MDR1-selective chemotherapeutics: Primary screen using the drug-selected MDR subline cells KB-V1 | KB-V1 MDR cells viability, CellTiter-Glo, 72 h | Potency, µM (doses to about 46.1 µM), most hits filed as cytotoxic | 400,000 tested, 3.4% active | AID 1347076, 2019; note: potency is the fitted concentration of half-maximal effect; % is set by controls: 0 for no effect and ±100 for the full control effect; nearly all actives have a fitted effect of over 60% in size
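KB-V1 MDR subline cells in DMEM (phenol-red free, 10% FBS) exposed to compounds in qHTS concentration series for 72 h at 37 degrees C. Viability read by CellTiter-Glo luminescence; concentration-effect curves fitted after normalization and correction.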
KB-3-1 tox = qHTS assay for MDR1-selective chemotherapeutics: Primary screen using the parental adenocarcinoma cell KB-3-1; KB-3-1 viability, CellTiter-Glo ATP luminescence, 72 h; Potency, µM (highest dose often 46.1 µM), most hits filed as cytotoxic; 400,000 tested, 1.4% active; AID 1347075, 2019; note: potency is the fitted concentration of half-maximal effect; % is set by controls: 0 for no effect and ±100 for the full control effect; nearly all actives have a fitted effect of over 60% in size
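Screening of KB-3-1 cells (DMEM, 10% FBS, phenol-red free) ran from lowest to highest compound concentration; after 72 h at 37 °C viability was read luminescently and curves fitted.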
S-ASM inh = Inhibitors of Secretory Acid Sphingomyelinase (S-ASM): qHTS | Sphingomyelin phosphodiesterase (Homo sapiens), P17405 | Potency, µM (doses to about 57.5 µM), without a hit: top-dose activity change, negative = inhibition, hits mostly inhibitors | 340,000 tested, 0.006% active | placental ASM, HMU-PC fluorogenic substrate, 60 min; note: potency is the fitted concentration of half-maximal effect
Target sequence (P17405 47-631 limits assumed): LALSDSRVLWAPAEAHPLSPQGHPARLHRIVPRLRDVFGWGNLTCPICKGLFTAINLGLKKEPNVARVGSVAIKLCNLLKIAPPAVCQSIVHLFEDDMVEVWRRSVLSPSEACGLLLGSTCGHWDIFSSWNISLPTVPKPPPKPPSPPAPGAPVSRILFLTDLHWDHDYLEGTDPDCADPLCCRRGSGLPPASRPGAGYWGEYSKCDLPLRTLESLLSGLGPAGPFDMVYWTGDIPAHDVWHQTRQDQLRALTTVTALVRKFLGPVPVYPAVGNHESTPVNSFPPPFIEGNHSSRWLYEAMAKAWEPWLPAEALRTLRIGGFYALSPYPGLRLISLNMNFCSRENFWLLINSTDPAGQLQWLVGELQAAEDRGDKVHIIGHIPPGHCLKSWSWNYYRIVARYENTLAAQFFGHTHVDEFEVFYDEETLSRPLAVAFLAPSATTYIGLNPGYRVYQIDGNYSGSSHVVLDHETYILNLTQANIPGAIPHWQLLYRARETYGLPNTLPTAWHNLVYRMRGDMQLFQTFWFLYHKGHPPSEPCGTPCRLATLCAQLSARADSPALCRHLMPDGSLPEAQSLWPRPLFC
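Fluorescence read-out (Ex 386 nm, Em 447 nm) after stopping the reaction at pH 10. Enzyme: ASM from human placenta; substrate HMU-PC0, 9 uM final; 60 min, 37 °C. Compound preincubation 10 min, ambient temperature.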
MCF10A rereplic = A quantitative high throughput screen for small molecules that induce DNA re-replication in MCF 10a normal breast cells. Potency, µM (series often up to 46.1 µM), for the others: at the highest dose activity, positive = re-replication, actives largely listed as activators. 350,000 tested, 2.9% active. MCF 10A DNA re-replication, Hoechst nuclear intensity, 48 h. AID 624296, 2012; note: potency is the fitted concentration of half-maximal effect; % of control where 0% means no effect; nearly all actives have a fitted effect of over 50% in size
Giardia kill = Small Molecules that selectively kill Giardia lamblia: qHTS; activity change, % at 7.66 µM, hits read low; 340,000 tested, 0.15% active; Giardia lamblia trophozoite viability; in the data active = activity change below about -80%; inconclusive = between about -30% and that limit;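 note: parasites exposed to compound for two days anaerobically before the ATP read; % is set by controls: 0 for no effect and ±100 for the full control effect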
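Each well holds 100 Giardia trophozoites and compound. After two days (48 hrs) at 37 deg C in anaerobic conditions, ATP is quantified by luminescence.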
Starred values were filed as active, the others as inactive; i = inactive; ? = inconclusive; nt = not tested or not shown. Unless noted, calls come from the whole dose curve; as a rule, active = well fitted curve in the direction sought with a large enough effect; inconclusive = small, poorly fitted or top-dose-only effect, or another doubt; inactive = no such curve, though single readings can be large; an effect the other way counts as inactive or inconclusive.

SMILES	SW480 rereplic	KB-V1 cytotox	KB-3-1 tox	S-ASM inh	MCF10A rereplic	Giardia kill
Cc1ccc2nc3c(cc(C#N)c(=O)n3-c3nnc(SCc4ccc(F)cc4)s3)c(=O)n2c1	nt	i	i	nt	nt	nt
N#Cc1ccc(-c2cccs2)nc1SCc1cccnc1	0.73µM*	?	?	34%	0.41µM*	-22
CC(=O)c1ccc(OCc2cc(C(=O)N(C)C3CCOC3)no2)cc1 (configuration not stated)	-1%	?	?	-4%	2%	0
CCOC(=O)Nc1ccc2c(c1)N(C(=O)OC)c1ccccc1CC2	?	5.8µM*	?	-3%	?	15
COc1cccc(CN2CCN(Cc3cc(OC)c(OC)c(OC)c3)CC2)c1OC	0%	?	i	2%	7%	-11
O=S(=O)(c1ccccc1C(F)(F)F)N1CCN(S(=O)(=O)c2ccccc2C(F)(F)F)CC1	-3%	i	i	2%	-5%	-2
O=C(CNC(=O)c1ccccc1F)N/N=C/c1cc(Br)ccc1OC(=O)/C=C/c1ccco1	6.5µM*	16µM*	?	-1%	?	-17
CCOC(=O)C1=C(COC(=O)c2cc(S(=O)(=O)N(C)C)ccc2C)NC(=O)NC1C (configuration not stated)	-2%	23µM*	i	5%	1%	-9
CCCn1c(=N)n(CC(=O)c2cccs2)c2ccccc21	14%	i	i	-2%	?	-21
COc1ccc(S(=O)(=O)NCCc2csc(-c3ccc(F)cc3)n2)cc1F	nt	i	i	nt	nt	nt
CC(=O)c1ccc(N2CCN(C(=O)C3CCN(S(=O)(=O)c4cccc5nonc45)CC3)CC2)cc1	nt	i	i	nt	nt	nt
CC(NC(=O)c1ccccc1)C(=O)OCn1nnc2ccccc2c1=O (configuration not stated)	-5%	i	i	1%	2%	17
Cc1cccn2c(=O)c3cc(C(=O)NCc4ccco4)c(=N)n(C4CCCC4)c3nc12	1.8µM*	i	i	253%	2.1µM*	28
COc1ccc(-c2nc(N)nc(C)c2Oc2ccccc2Br)c(O)c1	?	?	?	?	15µM*	-16
O=C(CCCC(=O)N1CCN(c2ccc([N+](=O)[O-])cc2)CC1)c1ccccc1	-20%	?	i	-20%	3%	0
O=C(CSc1nnc(-c2ccccc2O)n1Cc1ccccc1)NNC(=O)c1ccccc1O	nt	i	?	-1%	13%	5
Cc1cccc(N2CCN(S(=O)(=O)c3ccc4oc(=O)c5ncn(C)c5c4c3)CC2C)c1 (configuration not stated)	nt	?	i	nt	nt	nt
CCC(=O)N1CCc2cc(S(=O)(=O)CCC(=O)N3CCN(c4cccc(C)c4C)CC3)ccc21	nt	?	i	nt	nt	nt
COc1ccc(NC2=C(Cl)C(=O)N(c3ccccc3)C2=O)c(OC)c1	-4%	i	i	-7%	11%	7
CSc1ccc(Cn2c(C)c(C(=O)NCc3cccc(C)c3)sc2=O)cc1	nt	9.2µM*	i	nt	nt	nt
CCCOc1ccc2nc(NC(=O)OC)[nH]c2c1	2.9µM*	nt	nt	nt	4.6µM*	nt
CC1=CC(C)(C)N(C(=O)CSc2nnc(N)s2)c2cc(C)c(C)cc21	-4%	12µM*	i	-2%	?	0
N#CCCN(C(=O)COC(=O)c1nc(Cl)ccc1Cl)c1ccccc1	1%	i	i	1%	2%	-1
COc1ccc(CNC(=O)CSc2nc(-c3ccc(OC)c(OC)c3)cc(C(F)(F)F)n2)cc1	nt	i	i	nt	nt	nt
Cc1ccc(NC(=O)Cc2c(C(=O)O)c(C)cn2C)cc1Cl	nt	?	i	nt	nt	nt
SMILES	SW480 rereplic	KB-V1 cytotox	KB-3-1 tox	S-ASM inh	MCF10A rereplic	Giardia kill
CCOc1ccc(/C=C/C(=O)NCCc2ccc(OC)c(OC)c2)cc1	-1%	16µM*	i	-1%	3%	-12
COc1ccc(C)cc1NC(=O)c1ccc(CN2CCN(c3ccccc3)CC2)cc1	25%	18µM*	?	2%	?	1
Nc1nc(=S)c2[nH]c(=S)[nH]c2[nH]1	?	?	?	-2%	?	-7
Cc1ccc(S(=O)(=O)O)cc1C	-6%	nt	nt	nt	-2%	nt
Cc1ccc2c(c1)[C@H]1[C@H](CO2)[C@H](c2ccccc2)[C@]2(C)C(=O)Nc3ccc(Br)cc3C(=O)N12	?	i	i	-14%	11%	6
Oc1cccc(C=NN=C2c3ccccc3-c3ccccc32)c1	-5%	18µM*	i	-16%	?	-10
COc1ccc(C(=O)/C=C/c2cn(CC(O)CN3CCOCC3)c3ccccc23)cc1 (configuration not stated)	15µM*	i	i	292%	15µM*	18
CC(C)[C@H](N)c1nnc(SCc2ccc(Cl)cc2)o1	-22%	16µM*	i	0%	0%	2
O=C(Cn1c(=O)oc2cc(S(=O)(=O)NCc3ccccc3)ccc21)NCc1ccc(F)cc1	nt	i	i	nt	nt	nt
Cc1ccc(C(=O)c2cnc3ccccc3c2-c2ccccc2)cc1	18%	16µM*	i	-17%	?	-7
Cc1ccc(CNC(=O)C(=O)NCC2CCCN2S(=O)(=O)c2cccs2)cc1 (configuration not stated)	-1%	9.2µM*	i	-2%	6%	-20
CS(=O)(=O)c1ccc(C(=O)OCC(=O)N2CCCC2)cc1[N+](=O)[O-]	nt	i	i	nt	nt	-18
CC(C)CC[n+]1ccn(-c2nc3ccccc3nc2[N-]S(=O)(=O)c2ccc(Cl)cc2)c1	?	i	i	i	23µM*	0
Cc1ccc(S(=O)(=O)[N-]c2nc3ccccc3nc2-n2cc[n+](CCC(C)C)c2)cc1	17%	i	i	i	-15%	-2
O=C(c1cccc(S(=O)(=O)N2CCOCC2)c1)N1CCN(Cc2ccc3c(c2)OCO3)CC1	-3%	?	i	-4%	1%	-24
Cc1ccc(C)c(S(=O)(=O)N2CCN(C(=O)c3cc(-c4cccs4)nn3-c3ccccc3)CC2)c1	-1%	6.5µM*	?	-1%	?	2
